Results published in ChEMBL document CHEMBL4303122, “Identification of potential treatments for COVID-19 through artificial intelligence-enabled phenomic analysis of human cells infected with SARS-CoV-2” (2020).
Over roughly 1,600 compounds, “Hit score” has its median near 0.13; the highest 2% begin near 0.46. The full list was thinned out, with the highest values kept by preference. *1 amine or outer side, *2 acyl side, *3 side chain or, on linkers, in order; H or OH if unused. Where a SMILES comes first, the peptide text is derived from it. Bridges are numbered along the chain shown (N, C = ends). [ ]: non-standard residue; d: D form. The star is where a group is joined. pTerphenylCO(4''-OnC5H11) = CCCCCOc1ccc(-c2ccc(-c3ccc(C(=O)*)cc3)cc2)cc1; Orn(4R-OH,5R-OH) = O=C([C@H](C[C@@H](O)[C@@H](O)N[*:3])N[*:1])[*:2]; hTyr(3S-OH,4S-OH) = N[C@H](C(=O)O)[C@H](O)[C@@H](O)c1ccc(O)cc1; Pro(3S-OH,4S-Me) = C[C@H]1CN[C@H](C(=O)O)[C@H]1O; Hyp = O=C(O)[C@@H]1C[C@@H](O)CN1

What follows are compounds tested on SARS-CoV-2 (assay: Antiviral activity against SARS-CoV-2 (USA-WA1/2020 strain) measured by imaging in HRCE cells at MOI 0.4 after 96 hrs (reported as hit score from 0-1 for on-disease vs off-disease activity: scores >0.6 considered hits)).
Assay type: functional, Homo sapiens
`CC(SC(=O)c1cccs1)C(=O)NCC(=O)O` (configuration not stated) [STEPRONIN] showed a Hit score of 0.2404. In the case of `CCCC[C@H](NC(=O)[C@@H]1[C@@H]2[C@H](CN1C(=O)[C@@H](NC(=O)NC1(CS(=O)(=O)C(C)(C)C)CCCCC1)C(C)(C)C)C2(C)C)C(=O)C(=O)NC1CC1`, the Hit score is reported as 0.1004. Work on `CC[C@H]1[C@@H](O)[C@@H]2[C@H](CC[C@]3(C)[C@@H]([C@H](C)CCC(=O)O)CC[C@@H]23)[C@@]2(C)CC[C@@H](O)C[C@@H]12` [OBETICHOLIC ACID] yielded a Hit score of 0.5073. Compound `O=C1[C@H]2CCCC[C@H]2C(=O)N1CCCCN1CCN(c2nsc3ccccc23)CC1` [PEROSPIRONE] has a Hit score of 0.1455. `C=CC[N+]1([C@H]2C[C@H]3[C@@H]4CC[C@H]5C[C@H](O)[C@@H](N6CCOCC6)C[C@]5(C)[C@H]4CC[C@]3(C)[C@H]2OC(C)=O)CCCC1` [ROCURONIUM] was tested, and the Hit score was 0.1086. `CCCCCOc1ccc(-c2ccc(-c3ccc(C(=O)N[C@H]4C[C@@H](O)[C@@H](O)NC(=O)[C@@H]5[C@@H](O)[C@@H](C)CN5C(=O)[C@H]([C@@H](C)O)NC(=O)[C@H]([C@H](O)[C@@H](O)c5ccc(O)cc5)NC(=O)[C@@H]5C[C@@H](O)CN5C(=O)[C@H]([C@@H](C)O)NC4=O)cc3)cc2)cc1` [ANIDULAFUNGIN] ({pTerphenylCO(4''-OnC5H11)}-[Orn(4R-OH,5R-OH)]T[Hyp][hTyr(3S-OH,4S-OH)]T[Pro(3S-OH,4S-Me)]; lactam 1-C) showed a Hit score of 0.1907. In the case of `CC(C)(C)NCC(O)COc1cc(Cl)ccc1Cl` (configuration not stated) [CLORANOLOL], the Hit score is reported as 0.4962. For `COc1cc(Nc2ncc(F)c(Nc3ccc4c(n3)NC(=O)C(C)(C)O4)n2)cc(OC)c1OC` [R-406], the Hit score was 0.1646. `CC[C@]12CCCN3CCc4c(n(c5ccccc45)C(=O)C1)[C@@H]32` [VINBURNINE] gave a Hit score of 0.1621. Compound `C[C@H](C(=O)O)c1ccc(-c2ccccc2)c(F)c1` [ESFLURBIPROFEN] has a Hit score of 0.1907. Compound `Cc1ccc2c(Cl)cc(Cl)c(O)c2n1` [CHLORQUINALDOL] has a Hit score of 0.2863. `CC(C)COc1ccc(CNC(=O)N(Cc2ccc(F)cc2)C2CCN(C)CC2)cc1` [PIMAVANSERIN] was tested, and the Hit score was -0.09171. `COc1ccc(CCNCC(O)COc2cccc(C)c2)cc1OC` (configuration not stated) [BEVANTOLOL] showed a Hit score of 0.3675. Compound `CC[C@]1(O)C[C@@H]2CN(CCc3c([nH]c4ccccc34)[C@@](C(=O)OC)(c3cc4c(cc3OC)N(C)[C@H]3[C@@](O)(C(=O)OC)[C@H](OC(C)=O)[C@]5(CC)C=CCN6CC[C@]43[C@@H]65)C2)C1` [VINBLASTINE] has a Hit score of 0.2235. Compound `CC(C)(C)NCC(O)c1ccccc1Cl` (configuration not stated) [TULOBUTEROL] has a Hit score of -0.01366. For `CO[C@H]1C(=O)[C@]2(C)[C@@H](OC)C[C@H]3OC[C@@]3(OC(C)=O)[C@H]2[C@H](OC(=O)c2ccccc2)[C@]2(O)C[C@H](OC(=O)[C@H](O)[C@@H](NC(=O)OC(C)(C)C)c3ccccc3)C(C)=C1C2(C)C` [CABAZITAXEL], the Hit score was -0.8282. `COc1cc(C)c2c(Oc3cccc(C(F)(F)F)c3)c(OC)cc(NC(C)CCCN)c2n1.O=C(O)CCC(=O)O` (configuration not stated) [TAFENOQUINE SUCCINATE] gave a Hit score of 0.101. `COc1cccc(N2CCN(C3=Nc4c(F)cccc4[C@H](CC(=O)O)N3c3cc(C(F)(F)F)ccc3OC)CC2)c1` [LETERMOVIR] gave a Hit score of 0.3651. `Cn1cnc2c(F)c(Nc3ccc(Br)cc3F)c(C(=O)NOCCO)cc21` [BINIMETINIB] showed a Hit score of 0.0233. Work on `CO/N=C(\C(=O)N[C@@H]1C(=O)N2C(C(=O)O)=C(CSc3nnnn3C)CS[C@H]12)c1csc(N)n1` [CEFMENOXIME] yielded a Hit score of 0.1641. In the case of `CCCOC(C(=O)OC1CCN(C)CC1)(c1ccccc1)c1ccccc1.Cl`, the Hit score is reported as 0.3138. In the case of `CN(C)C(=O)c1cc2cnc(Nc3ccc(N4CCNCC4)cn3)nc2n1C1CCCC1` [RIBOCICLIB], the Hit score is reported as 0.1227. `CCCCCCCCCCCC(=O)OCC(O)CO` (stereo not drawn) [GLYCEROL MONOLAURATE] gave a Hit score of 0.1728. `Oc1c(Cl)cc(Cl)c(Cl)c1Cc1c(O)c(Cl)cc(Cl)c1Cl` [HEXACHLOROPHENE] was tested, and the Hit score was 0.5286. For `C[N+]1(CC2CC2)[C@@H]2C[C@@H](OC(=O)[C@H](CO)c3ccccc3)C[C@H]1[C@@H]1O[C@@H]12` (stereo partly drawn) [CIMETROPIUM], the Hit score was 0.08586. With `CCc1cc2c(cc1CC)CC(NC[C@H](O)c1ccc(O)c3[nH]c(=O)ccc13)C2` [INDACATEROL] the Hit score was -0.2891. For `CC(C)(C)NCC(O)c1cc(Cl)c(N)c(Cl)c1` (configuration not stated) [CLENBUTEROL], the Hit score was -0.07437. `O=C(O)c1cccc(-c2noc(-c3ccccc3F)n2)c1` was tested, and the Hit score was 0.2151. Work on `O=C(C[S+]([O-])Cc1ccco1)NC/C=C\COc1cc(CN2CCCCC2)ccn1` (configuration not stated) [LAFUTIDINE] yielded a Hit score of 0.2245. With `CC(C)(C)NCC(O)c1cc(Cl)c(N)c(C(F)(F)F)c1` (configuration not stated) [MABUTEROL] the Hit score was -0.1589. With `CCCCC(C)(O)C/C=C/[C@H]1[C@H](O)CC(=O)[C@@H]1CCCCCCC(=O)OC` (some centres not stated) [MISOPROSTOL] the Hit score was -0.07952. In the case of `CCCCCCCCCCCCCCCC(=O)O[C@@H]1[C@@H](O)[C@@H](O)[C@@H]([C@H](NC(=O)[C@@H]2C[C@@H](CCC)CN2C)[C@H](C)Cl)O[C@@H]1SC` [CLINDAMYCIN PALMITATE], the Hit score is reported as 0.1881. In the case of `C[C@@H]1CCO[C@H]2Cn3cc(C(=O)NCc4ccc(F)cc4F)c(=O)c(O)c3C(=O)N12` [DOLUTEGRAVIR], the Hit score is reported as -0.02185. With `Cc1nccn1CCC(C(N)=O)(c1ccccc1)c1ccccc1` [IMIDAFENACIN] the Hit score was 0.008612. In the case of `CCCCc1nc(C)c(CC(=S)N(C)C)c(=O)n1Cc1ccc(-c2ccccc2-c2nnn[nH]2)cc1`, the Hit score is reported as 0.1262. Work on `C[C@]12CC[C@H](O)CC1=CC[C@@H]1[C@@H]2CC[C@]2(C)C(c3cccnc3)=CC[C@@H]12` [ABIRATERONE] yielded a Hit score of 0.3975. With `C[C@H]1[C@H](OC(=O)CCC(=O)O)O[C@@H]2O[C@@]3(C)CC[C@H]4[C@H](C)CC[C@@H]1[C@@]24OO3` [ARTESUNATE] the Hit score was 0.2142. For `C=C1/C(=C\C=C2/CCC[C@]3(C)[C@@H]([C@H](C)/C=C/[C@H](C)C(C)C)CC[C@@H]23)C[C@@H](O)C[C@@H]1O` [DOXERCALCIFEROL], the Hit score was 0.4621. In the case of `OC[C@H]1OC(O)[C@H](O)[C@@H](O)[C@@H]1O` (stereo partly drawn) [DEXTROSE], the Hit score is reported as 0.07162. Compound `Cc1cccc(C)c1NC(=O)CN1CCN(CCCC(c2ccc(F)cc2)c2ccc(F)cc2)CC1` [LIDOFLAZINE] has a Hit score of 0.2006. `CC(C)OC(=O)CCC/C=C\C[C@@H]1[C@@H](CC[C@@H](O)CCc2ccccc2)[C@H](O)C[C@@H]1O` [LATANOPROST] gave a Hit score of 0.04489. Work on `C=C1/C(=C\C=C2/CCC[C@]3(C)[C@@H]([C@H](C)/C=C/[C@@H](O)C4CC4)CC[C@@H]23)C[C@@H](O)C[C@@H]1O` [CALCIPOTRIENE] yielded a Hit score of 0.6212. Compound `CNC(=O)c1cc(Oc2ccc(NC(=O)Nc3ccc(Cl)c(C(F)(F)F)c3)cc2)ccn1` [SORAFENIB] has a Hit score of 0.2484. `OCCOCCN1CCN(C(c2ccccc2)c2ccc(Cl)cc2)CC1` (configuration not stated) [HYDROXYZINE] was tested, and the Hit score was 0.00308. `N=C(N)c1ccc(/C=C/c2ccc(C(=N)N)cc2O)cc1` [HYDROXYSTILBAMIDINE] showed a Hit score of 0.4886. With `CC1(C)C(/C=C/C=C/C=C/C=C2\N(CCCCS(=O)(=O)[O-])c3ccc4ccccc4c3C2(C)C)=[N+](CCCCS(=O)(=O)[O-])c2ccc3ccccc3c21.[Na+]` [INDOCYANINE GREEN] the Hit score was 0.2338. `COC(=O)c1ccc2c(c1)NC(=O)/C2=C(\Nc1ccc(N(C)C(=O)CN2CCN(C)CC2)cc1)c1ccccc1` [NINTEDANIB] showed a Hit score of 0.1859. Work on `COC(=O)N[C@H](C(=O)N1CCC[C@H]1c1nc(-c2ccc3c(c2)O[C@@H](c2ccccc2)n2c-3cc3cc(-c4c[nH]c([C@@H]5CCCN5C(=O)[C@@H](NC(=O)OC)C(C)C)n4)ccc32)c[nH]1)C(C)C` [ELBASVIR] yielded a Hit score of -0.03781. `CC[C@H](Nc1ncnc2[nH]cnc12)c1nc2cccc(F)c2c(=O)n1-c1ccccc1` [IDELALISIB] gave a Hit score of 0.4259. `CCC(CC)COC(=O)[C@H](C)N[P@](=O)(OC[C@H]1O[C@@](C#N)(c2ccc3c(N)ncnn23)[C@H](O)[C@@H]1O)Oc1ccccc1` showed a Hit score of 0.9631. `COc1ccc2c3c1O[C@H]1C[C@@H](O)C=C[C@@]31CCN(C)C2` [GALANTAMINE] showed a Hit score of 0.2532. Compound `C[C@H](Nc1ncnc2nc[nH]c12)c1cc2cccc(Cl)c2c(=O)n1-c1ccccc1` [DUVELISIB] has a Hit score of 0.6035.
